The molecules below were run against Neurogenic locus notch homolog protein 2 (Homo sapiens) (UniProt Q04721) (assay: small molecules binding Notch2 protein – biochemical, small-molecule microarray, 635 nm fluorescence, stem cell growth factors, primary screen (AID 1073)). Details: higher = more signal.
Neurogenic locus notch homolog protein 2 (Homo sapiens), sequence (Q04721 whole entry, looked up): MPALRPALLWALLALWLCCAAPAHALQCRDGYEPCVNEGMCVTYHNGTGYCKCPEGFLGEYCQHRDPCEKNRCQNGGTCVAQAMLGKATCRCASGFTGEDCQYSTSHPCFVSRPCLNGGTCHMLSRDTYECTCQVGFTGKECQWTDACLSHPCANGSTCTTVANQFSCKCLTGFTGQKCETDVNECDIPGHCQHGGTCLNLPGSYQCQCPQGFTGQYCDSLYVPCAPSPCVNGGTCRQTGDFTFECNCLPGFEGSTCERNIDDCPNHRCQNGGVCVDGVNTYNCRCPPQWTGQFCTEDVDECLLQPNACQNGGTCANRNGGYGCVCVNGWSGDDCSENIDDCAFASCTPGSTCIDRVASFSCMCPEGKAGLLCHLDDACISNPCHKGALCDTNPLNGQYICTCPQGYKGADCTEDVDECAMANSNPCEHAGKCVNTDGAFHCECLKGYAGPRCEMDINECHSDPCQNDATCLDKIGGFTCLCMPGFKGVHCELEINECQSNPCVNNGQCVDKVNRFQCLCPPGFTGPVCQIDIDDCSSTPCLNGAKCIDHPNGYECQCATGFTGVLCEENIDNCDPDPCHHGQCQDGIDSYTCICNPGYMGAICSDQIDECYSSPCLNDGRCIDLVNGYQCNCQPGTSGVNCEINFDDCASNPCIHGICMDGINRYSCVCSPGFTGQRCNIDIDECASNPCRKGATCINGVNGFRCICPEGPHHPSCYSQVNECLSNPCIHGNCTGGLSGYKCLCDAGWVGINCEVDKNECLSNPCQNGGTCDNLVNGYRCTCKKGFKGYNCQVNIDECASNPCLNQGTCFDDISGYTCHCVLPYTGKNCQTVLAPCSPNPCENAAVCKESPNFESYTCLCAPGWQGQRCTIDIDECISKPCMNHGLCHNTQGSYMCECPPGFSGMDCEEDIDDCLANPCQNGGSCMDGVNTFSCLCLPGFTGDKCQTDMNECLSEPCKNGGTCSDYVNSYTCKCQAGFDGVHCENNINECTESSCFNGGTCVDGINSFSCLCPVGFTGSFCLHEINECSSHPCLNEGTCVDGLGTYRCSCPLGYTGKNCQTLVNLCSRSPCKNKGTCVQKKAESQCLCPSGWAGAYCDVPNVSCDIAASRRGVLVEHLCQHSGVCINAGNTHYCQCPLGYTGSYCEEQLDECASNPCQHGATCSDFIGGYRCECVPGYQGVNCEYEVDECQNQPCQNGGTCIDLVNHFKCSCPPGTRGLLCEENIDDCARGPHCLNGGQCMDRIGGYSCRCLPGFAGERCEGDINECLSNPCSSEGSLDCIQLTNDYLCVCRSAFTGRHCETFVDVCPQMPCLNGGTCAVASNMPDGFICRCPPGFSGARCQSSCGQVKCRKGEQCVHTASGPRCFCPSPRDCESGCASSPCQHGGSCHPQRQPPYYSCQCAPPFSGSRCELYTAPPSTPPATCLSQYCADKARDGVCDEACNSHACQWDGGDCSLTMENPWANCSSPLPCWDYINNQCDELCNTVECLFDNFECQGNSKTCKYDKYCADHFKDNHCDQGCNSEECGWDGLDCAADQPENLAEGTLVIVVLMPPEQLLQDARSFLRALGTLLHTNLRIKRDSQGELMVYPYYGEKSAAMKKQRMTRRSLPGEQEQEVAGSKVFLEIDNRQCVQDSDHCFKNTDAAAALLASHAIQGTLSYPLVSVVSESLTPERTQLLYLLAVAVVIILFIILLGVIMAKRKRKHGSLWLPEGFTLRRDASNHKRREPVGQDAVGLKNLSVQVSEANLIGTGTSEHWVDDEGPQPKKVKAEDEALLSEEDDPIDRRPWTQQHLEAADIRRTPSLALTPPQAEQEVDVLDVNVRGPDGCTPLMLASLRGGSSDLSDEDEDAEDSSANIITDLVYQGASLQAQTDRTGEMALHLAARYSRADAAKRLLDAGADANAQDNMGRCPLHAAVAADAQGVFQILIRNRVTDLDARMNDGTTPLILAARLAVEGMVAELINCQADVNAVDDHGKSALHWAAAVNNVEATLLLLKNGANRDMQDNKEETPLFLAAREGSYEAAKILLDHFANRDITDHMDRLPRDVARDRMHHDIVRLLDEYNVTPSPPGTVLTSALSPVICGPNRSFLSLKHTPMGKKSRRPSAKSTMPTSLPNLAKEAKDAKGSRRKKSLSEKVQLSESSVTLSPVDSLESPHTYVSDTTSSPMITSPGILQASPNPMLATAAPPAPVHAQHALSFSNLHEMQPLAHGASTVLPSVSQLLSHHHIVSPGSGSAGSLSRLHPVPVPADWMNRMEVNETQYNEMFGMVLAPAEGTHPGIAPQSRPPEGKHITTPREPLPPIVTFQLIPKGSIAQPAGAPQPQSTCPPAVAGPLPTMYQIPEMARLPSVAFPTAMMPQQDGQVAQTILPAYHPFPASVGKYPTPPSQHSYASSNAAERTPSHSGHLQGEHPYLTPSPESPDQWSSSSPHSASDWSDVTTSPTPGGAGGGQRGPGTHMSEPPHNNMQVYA
`COCC(=C=CC[C@@H](O)c1ccccc1OCCO)C[C@@H](O)c1ccccn1` gave a composite z-score of 0.12.
`COc1ccc([Si](C)(C)[C@H]2[C@H](CCO)O[C@@]3(C(=O)N(Cc4cccc(N5CCOC5=O)c4)c4ccccc43)[C@@H]2C)cc1` gave a composite z-score of 0.849.
Molecule `COC(=O)C(CC#Cc1ccc2c(c1)[C@]1(C(=O)N2)[C@H](C(=O)N2CCc3cc(OC)c(OC)cc3C2)[C@H]2C(=O)O[C@H](c3ccccc3)[C@H](c3ccccc3)N2[C@@H]1c1ccc(O)cc1)C(=O)OC` has a composite z-score of 1.32.
Work on `COc1ccc([Si](C)(C)[C@H]2[C@H](CCn3cc(CCO)nn3)O[C@@]3(C(=O)N(Cc4cccc(N5C(=O)c6cccc7cccc5c67)c4)c4ccccc43)[C@@H]2C)cc1` yielded a composite z-score of 0.45.
Molecule `C[C@H]1ON(c2ccccc2)[C@@H](c2ccccc2)[C@@H]1C(=O)N1C(=O)OC[C@@H]1c1ccccc1` has a composite z-score of 0.527.
`COc1ccc(C#Cc2ccc3c(c2)[C@]2(C(=O)N3)[C@H](C(=O)O)[C@H]3C(=O)O[C@H](c4ccccc4)[C@H](c4ccccc4)N3[C@@H]2c2ccc(OCCO)cc2)cc1` gave a composite z-score of 0.357.
`C=CCC(OC(C)=O)[C@@H]1[C@@H](N(Cc2ccc(-c3ccccc3)cc2)C(=O)Cc2ccc(OC)cc2)c2cc(OCCCO)ccc2N1C(=O)c1ccc(-c2ccccc2)cc1` (some centres undefined) was tested, and the composite z-score was -0.137.
`Cc1ccc(S[C@]2(C(=O)NCC(C)C)CC(=O)N(C3CCCCC3)[C@@H]2c2ccc(CO)cc2I)cc1` was tested, and the composite z-score was 0.939.
`COC(=O)C(CC#Cc1ccc2c(c1)[C@]1(C(=O)N2)[C@H](c2ccc(OCCO)cc2)N2[C@H](c3ccccc3)[C@H](c3ccccc3)OC(=O)[C@H]2[C@@H]1C(=O)O)C(=O)OC` gave a composite z-score of 0.85.

Source: PubChem BioAssay
